# Experimental data: PubChem BioAssay (NCATS)
# “And” between values parts separate entries of the source, which are not always exact repeats. Equal values may be shown once. A number with no mark means an inactive call. Records with an inconclusive call do not appear. Where a call stands in place of a potency, no number is given. The source made the active and inactive calls. Unless noted, calls come from the whole dose curve; as a rule, active = well fitted curve in the direction sought with a large enough effect; inconclusive = small, poorly fitted or top-dose-only effect, or another doubt; inactive = no such curve, though single readings can be large; an effect the other way counts as inactive or inconclusive.
# What was measured:
# Es-2 = assay: Primary qHTS to identify gynecologic anti-cancer compounds using libraries of approved drugs and bioactive compounds (AID 1345084); conditions: Gynecologic cancer cell panel viability, ATPlite luminescence, 48 h; series mostly up to 57.5 µM; note: nearly all actives have a fitted effect of over 55% in size
# Method in brief: (§1)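 Measured: luminescence after ATPlite addition (15 min, RT). Exposure: 48 h, 37 C, 5% CO2.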
# HeLa = assay: as above; conditions: Gynecologic cancer cell panel viability, ATPlite luminescence, 48 h; series mostly up to 57.5 µM
# Method in brief: as §1
# Hek293T = assay: as above; conditions: Gynecologic cancer cell panel viability, ATPlite luminescence, 48 h, control line for the selectivity index; series mostly up to 57.5 µM
# Method in brief: as §1
# JEG-3 = assay: as above; conditions: Gynecologic cancer cell panel viability, ATPlite luminescence, 48 h; series mostly up to 57.5 µM
# Method in brief: as §1
# OV90 = assay: as above; conditions: Gynecologic cancer cell panel viability, ATPlite luminescence, 48 h; series mostly up to 57.5 µM
# Method in brief: as §1
# PA-1 = assay: as above; conditions: Gynecologic cancer cell panel viability, ATPlite luminescence, 48 h; series mostly up to 57.5 µM
# Method in brief: as §1
# SKOV3 = assay: as above; conditions: Gynecologic cancer cell panel viability, ATPlite luminescence, 48 h; series mostly up to 57.5 µM
# Method in brief: as §1
# Tov-21-G = assay: as above; conditions: Gynecologic cancer cell panel viability, ATPlite luminescence, 48 h; series mostly up to 57.5 µM
# Method in brief: as §1
# Tov112D = assay: as above; conditions: Gynecologic cancer cell panel viability, ATPlite luminescence, 48 h; series mostly up to 57.5 µM
# Method in brief: as §1
# [1] = Drug repurposing screens with cells derived from glioblastoma tumor samples (AID 1345199); conditions: GBM patient neurospheres viability, ATP luminescence, 48 h; note: nearly all actives have a fitted effect of over 40% in size; note: potency is the fitted concentration of half-maximal effect
# Method in brief: (§2)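 Four patient lines of CD133+ GBM neurospheres were screened at several concentrations; hits were retested in those lines plus three slower-growing GBM lines, using 48-hour treatment and ATP-based viability.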
# astro = assay: as above; conditions: viability, ATP luminescence, 48 h; series mostly up to 45.9 µM
# Method in brief: as §2
# [2] = biological target: Nuclear receptor subfamily 1 group I member 2 (Rattus norvegicus) (UniProt Q9R1A7); assay: qHTS assay for small molecule activators of the rat pregnane X receptor (rPXR) signaling pathway (AID 651751; call rule not given here); conditions: rPXR reporter cells, luciferase (One-Glo), 24 h
# Sequence of Nuclear receptor subfamily 1 group I member 2 (Rattus norvegicus) (Q9R1A7 whole entry, looked up): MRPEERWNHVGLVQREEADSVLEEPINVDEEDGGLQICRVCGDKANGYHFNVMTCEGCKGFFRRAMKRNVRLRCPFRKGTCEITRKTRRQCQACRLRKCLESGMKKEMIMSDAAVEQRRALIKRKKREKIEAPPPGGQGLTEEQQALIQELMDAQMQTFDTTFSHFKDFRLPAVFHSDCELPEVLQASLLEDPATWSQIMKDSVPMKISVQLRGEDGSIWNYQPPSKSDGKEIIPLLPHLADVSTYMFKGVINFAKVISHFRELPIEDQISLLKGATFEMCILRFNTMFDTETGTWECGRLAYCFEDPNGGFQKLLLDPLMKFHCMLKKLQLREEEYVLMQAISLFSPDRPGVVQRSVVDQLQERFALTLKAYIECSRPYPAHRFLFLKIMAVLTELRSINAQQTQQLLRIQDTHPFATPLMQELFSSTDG
# [3] = qHTS assay for small molecule activators of the human pregnane X receptor (PXR) signaling pathway (AID 720659; call rule not given here)
# [4] = at 45.9 µM (top of the series), tumour line B
# [5] = at 45.9 µM (top of the series), tumour line D
# [6] = at 46 µM (top of the series), tumour line A
# [7] = at 46.1 µM (top of the series), tumour line C
structure (smiles),measurement,setting,value
COCCc1ccc(OCC(O)CNC(C)C)cc1 (stereo not drawn),Potency,Es-2,inactive
same,Potency,HeLa,inactive
same,Potency,Hek293T,inactive
same,Potency,JEG-3,inactive
same,Potency,OV90,inactive
same,Potency,PA-1,inactive
same,Potency,SKOV3,inactive
same,Potency,Tov-21-G,inactive
same,Potency,Tov112D,inactive
same,"activity, negative = cell killing",[1]; [4],-10.1% and -7.19% and -6.43%
same,"activity, negative = cell killing",[1]; [5],1.85% and 20.6% and -26.1%
same,"activity, negative = cell killing",[1]; [6],-33.9%
same,"activity, negative = cell killing",[1]; [7],-0.129% and -0.523%
same,Potency,astro,inactive
NS(=O)(=O)c1cc2c(cc1Cl)NC(C1CC3C=CC1C3)NS2(=O)=O (stereo not drawn),Potency,Es-2,inactive
same,Potency,HeLa,inactive
same,Potency,Hek293T,inactive
same,Potency,JEG-3,inactive
same,Potency,OV90,inactive
same,Potency,PA-1,inactive
same,Potency,SKOV3,inactive
same,Potency,Tov-21-G,inactive
same,Potency,Tov112D,inactive
same,"activity, negative = cell killing",[1]; [4],0.786%
same,"activity, negative = cell killing",[1]; [5],7.03%
same,"activity, negative = cell killing",[1]; [6],-11.5%
same,"activity, negative = cell killing",[1]; [7],-5.22%
same,Potency,astro,inactive
CCN(CC)CCNC(=O)c1ccc(NC(C)=O)cc1,Potency,Es-2,inactive
same,Potency,HeLa,inactive
same,Potency,Hek293T,inactive
same,Potency,JEG-3,inactive
same,Potency,OV90,inactive
same,Potency,PA-1,inactive
same,Potency,SKOV3,inactive
same,Potency,Tov-21-G,inactive
same,Potency,Tov112D,inactive
same,"activity, negative = cell killing",[1]; [4],-5.4%
same,"activity, negative = cell killing",[1]; [5],7.82%
same,"activity, negative = cell killing",[1]; [6],7.67%
same,"activity, negative = cell killing",[1]; [7],-13.9%
same,Potency,astro,inactive
NC(=O)c1cn(Cc2c(F)cccc2F)nn1,Potency,Es-2,inactive
same,Potency,HeLa,inactive
same,Potency,Hek293T,inactive
same,Potency,JEG-3,inactive
same,Potency,OV90,inactive
same,Potency,PA-1,inactive
same,Potency,SKOV3,inactive
same,Potency,Tov-21-G,inactive
same,Potency,Tov112D,inactive
same,"activity, negative = cell killing",[1]; [4],-2.3%
same,"activity, negative = cell killing",[1]; [5],-3.04%
same,"activity, negative = cell killing",[1]; [6],-26.2%
same,"activity, negative = cell killing",[1]; [7],-19.6%
CC(C)[N+](C)(CCOC(=O)C1c2ccccc2Oc2ccccc21)C(C)C,Potency,Es-2,inactive
same,Potency,HeLa,inactive
same,Potency,Hek293T,inactive
same,Potency,JEG-3,inactive
same,Potency,OV90,inactive
same,Potency,PA-1,inactive
same,Potency,SKOV3,inactive
same,Potency,Tov-21-G,inactive
same,Potency,Tov112D,inactive
same,"activity, negative = cell killing",[1]; [4],-4.27%
same,"activity, negative = cell killing",[1]; [5],-14.8%
same,"activity, negative = cell killing",[1]; [6],-16.6%
same,"activity, negative = cell killing",[1]; [7],-11.5%
same,Potency,astro,inactive
C[N+](C)(C)CCOC(=O)CCC(=O)OCC[N+](C)(C)C,Potency,Es-2,inactive
same,Potency,HeLa,inactive
same,Potency,Hek293T,inactive
same,Potency,JEG-3,inactive
same,Potency,OV90,inactive
same,Potency,PA-1,inactive
same,Potency,SKOV3,inactive
same,Potency,Tov-21-G,inactive
same,Potency,Tov112D,inactive
same,"activity, negative = cell killing",[1]; [4],5.74%
same,"activity, negative = cell killing",[1]; [5],-9.68%
same,"activity, negative = cell killing",[1]; [6],-19.2%
same,"activity, negative = cell killing",[1]; [7],9.88%
same,Potency,astro,inactive
C[N+](C)(C)CCOC(N)=O,Potency,Es-2,inactive
same,Potency,HeLa,inactive
same,Potency,Hek293T,inactive
same,Potency,JEG-3,inactive
same,Potency,OV90,inactive
same,Potency,PA-1,inactive
same,Potency,SKOV3,inactive
same,Potency,Tov-21-G,inactive
same,Potency,Tov112D,inactive
same,"activity, negative = cell killing",[1]; [4],-5.35%
same,"activity, negative = cell killing",[1]; [5],-11.4%
same,"activity, negative = cell killing",[1]; [7],-0.881%
same,Potency,astro,inactive
CCCCNc1c(C(=O)OCC)c(C)nc2c1cnn2CC,Potency,Es-2,inactive
same,Potency,HeLa,inactive
same,Potency,Hek293T,inactive
same,Potency,JEG-3,inactive
same,Potency,OV90,inactive
same,Potency,PA-1,inactive
same,Potency,Tov-21-G,inactive
same,Potency,Tov112D,inactive
same,"activity, negative = cell killing",[1]; [4],-23.3%
same,Potency,[1]; tumour line A,12.6 µM (active)
same,Potency,astro,inactive
CN(C)CCCN1c2ccccc2Sc2ccccc21,Potency,Es-2,inactive
same,Potency,HeLa,inactive
same,Potency,Hek293T,inactive
same,Potency,JEG-3,inactive
same,Potency,PA-1,inactive
same,Potency,SKOV3,inactive
same,Potency,Tov-21-G,inactive
same,Potency,Tov112D,inactive
same,"activity, negative = cell killing","[1]; at 20 µM (top of the series), tumour line C",-19.7%
same,Potency,[1]; tumour line A,12.6 µM (active)
same,Potency,[1]; tumour line D,10 µM (active)
N[C@@H](COP(=O)(O)O)C(=O)O,Potency,Es-2,inactive
same,Potency,HeLa,inactive
same,Potency,Hek293T,inactive
same,Potency,JEG-3,inactive
same,Potency,OV90,inactive
same,Potency,PA-1,inactive
same,Potency,SKOV3,inactive
same,Potency,Tov-21-G,inactive
same,Potency,Tov112D,inactive
same,"activity, negative = cell killing",[1]; [4],-4.31%
same,"activity, negative = cell killing",[1]; [5],-5.04%
same,"activity, negative = cell killing",[1]; [7],-9.92%
same,Potency,astro,inactive
CCCCNC(=O)NS(=O)(=O)c1ccc(C)cc1,Potency,Es-2,inactive
same,Potency,HeLa,inactive
same,Potency,Hek293T,inactive
same,Potency,JEG-3,inactive
same,Potency,OV90,inactive
same,Potency,PA-1,inactive
same,Potency,SKOV3,inactive
same,Potency,Tov-21-G,inactive
same,Potency,Tov112D,inactive
same,"activity, negative = cell killing",[1]; [4],-7.32%
same,"activity, negative = cell killing",[1]; [5],-11.9%
same,"activity, negative = cell killing",[1]; [6],-4.33%
same,"activity, negative = cell killing",[1]; [7],8.27%
same,Potency,astro,inactive
same,max response,[2],-1.54% and 0.831%
same,outcome,[3],inactive
CCN(CC)CC(=O)Nc1c(C)cccc1C,Potency,Es-2,inactive
same,Potency,HeLa,inactive
same,Potency,Hek293T,inactive
same,Potency,JEG-3,inactive
same,Potency,OV90,inactive
same,Potency,PA-1,inactive
same,Potency,SKOV3,inactive
same,Potency,Tov-21-G,inactive
same,Potency,Tov112D,inactive
same,"activity, negative = cell killing",[1]; [4],-12.8%
same,"activity, negative = cell killing",[1]; [6],16.4%
same,"activity, negative = cell killing",[1]; [7],-29.2%
same,Potency,astro,inactive
CC(C)NCC(O)c1cc(O)cc(O)c1 (stereo not drawn),Potency,Es-2,inactive
same,Potency,HeLa,inactive
same,Potency,Hek293T,inactive
same,Potency,JEG-3,inactive
same,Potency,OV90,inactive
same,Potency,PA-1,inactive
same,Potency,SKOV3,inactive
same,Potency,Tov-21-G,inactive
same,Potency,Tov112D,inactive
same,"activity, negative = cell killing",[1]; [4],-18.9%
same,"activity, negative = cell killing",[1]; [5],17.6%
same,"activity, negative = cell killing",[1]; [7],-22.7%
same,Potency,astro,inactive
CN1CCN(CC(=O)N2c3ccccc3C(=O)Nc3cccnc32)CC1,"activity change, negative = cytotoxicity",Es-2,2.19% [at 6.55 µM]
same,"activity change, negative = cytotoxicity",HeLa,1.94% [at 6.55 µM]
same,"activity change, negative = cytotoxicity",Hek293T,3.74% [at 6.55 µM]
same,"activity change, negative = cytotoxicity",JEG-3,-2.67% [at 6.55 µM]
same,"activity change, negative = cytotoxicity",OV90,8.92% [at 6.55 µM]
same,"activity change, negative = cytotoxicity",PA-1,18.1% [at 6.55 µM]
same,"activity change, negative = cytotoxicity",SKOV3,8.94% [at 6.55 µM]
same,"activity change, negative = cytotoxicity",Tov-21-G,7.44% [at 6.55 µM]
same,"activity change, negative = cytotoxicity",Tov112D,-0.53% [at 6.55 µM]
same,"activity, negative = cell killing",[1]; [4],-1.68%
same,"activity, negative = cell killing",[1]; [5],-4.29%
same,"activity, negative = cell killing",[1]; [7],9.11%
same,Potency,astro,inactive
COc1ccc(CCN(C)CCCC(C#N)(c2cc(OC)c(OC)c(OC)c2)C(C)C)cc1OC (stereo not drawn),Potency,Es-2,inactive
same,Potency,HeLa,inactive
same,Potency,Hek293T,inactive
same,Potency,JEG-3,inactive
same,Potency,OV90,inactive
same,Potency,SKOV3,inactive
same,Potency,Tov-21-G,inactive
same,Potency,Tov112D,inactive
same,"activity, negative = cell killing",[1]; [4],-13.5%
same,"activity, negative = cell killing",[1]; [7],-13.9%
same,Potency,[1]; tumour line A,14.1 µM (active)
same,Potency,astro,inactive
